Most compounds without a hit are left out; they make up all but 21% or so of the library.
RORgamma inh = ROR gamma (mouse) transcription inhibition; P51450; Drosophila S2 Gal4-RORgamma UAS-luciferase reporter, 20 h; Potency, µM (highest dose often 53.6 µM), most hits filed as inhibitors; actives 5.4% (n = 310,000); AID 2551; also: nearly all actives have a fitted effect of over 60% in size
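Drosophila Schneider cells stably carrying a metallothionein-driven Gal4 DBD–ROR gamma fusion and a UAS-Photinus luciferase reporter were exposed to compound for 1 hr, then induced with copper sulfate (700 uM final) for 20 hr at ambient temperature before luminescence reading.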
IL1B secr inh = inflammasome signaling inhibition, IL-1 beta readout; THP-1 LPS/ATP IL-1B secretion, AlphaLISA, 16 h; active compounds read low; activity change, % at 57.5 µM; actives 4.7% (n = 360,000); AID 743279; in the data active = activity change below about -50%; inconclusive = mostly about -30% to -49%
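Secreted IL-1B measured by AlphaLISA bead assay after 16 h compound exposure of THP-1 cells; compounds (final up to 57.5 uM) added 1 h before LPS (250 ng/mL) and ATP (1.25 mM) stimulation; lower signal means less secretion.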
DT40 TDP1 no CPT = qHTS for Inhibitors of human tyrosyl-DNA phosphodiesterase 1 (TDP1): qHTS in cells in absence of CPT; Potency, µM (highest dose often 46.2 µM), hits mostly inhibitors; AID 686978, 2013; actives 15% (n = 420,000); DT40 Tdp1-/- hTDP1 cells, no CPT, ATP luminescence, 48 h; also: nearly all actives have a fitted effect of over 55% in size
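Compound effects on proliferation are scored in DT40 Tdp1-/-;hTDP1 cells in the absence of CPT. ATP levels (CellTiter-Glo luminescence) are recorded after a ≥48 hr, 37 °C incubation.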
DT40 TDP1 CPT = growth inhibition of DT40 Tdp1-/-;hTDP1 cells with camptothecin (screen for TDP1 inhibitors). chicken DT40 Tdp1-/-;hTDP1 cells + 20 nM CPT, ATP luminescence, 48 h. Potency, µM (titrated, usually from 46.2 µM), actives largely listed as inhibitors. actives 12% (n = 420,000). AID 686979; also: nearly all actives have a fitted effect of over 55% in size
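Cell growth measured by CellTiter-Glo luminescence after a minimum 48 h, 37 C compound exposure with 20 nM CPT in Tdp1-knockout DT40 cells stably expressing hTDP1, seeded 400/well; qHTS titration format.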
ELG1 repair inh = inhibitors of ELG1-dependent DNA repair in HEK293T cells. Potency, µM (top dose mostly 46.1 µM), hits mostly inhibitors. AID 504467. actives 2.3% (n = 330,000). HEK293T ELG1-luciferase reporter, luminescence, 16 h; DNA damage induced by 5-fluorouridine; also: nearly all actives have a fitted effect of over 55% in size
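Reporter activity after DNA damage by 5-fluorouridine is monitored. Compound-treated cells incubate 16 hr at 37 °C, then ONE-Glo is added for 30 min before luminescence reading.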
VP16 counter = Gal4-VP16 reporter inhibition counter-screen; Potency, µM (titrated, usually from 53.6 µM), usual class: inhibitors; actives 3.5% (n = 310,000); Drosophila S2 Gal4-VP16 UAS-luciferase, luminescence, 20 h;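 also: Gal4-VP16 expression switched on by copper sulfate through the metallothionein promoter; nearly all actives have a fitted effect of over 50% in size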
ELG1 FLuc counter = luciferase inhibition in cell-free luciferin readout for ELG1 hits. actives 3% (n = 350). cell-free firefly luciferase luminescence counter-screen, ViewLux. Potency, µM (titrated, usually from 46.1 µM), most hits filed as inhibitors. AID 624247. shares compounds with ELG1 repair inh
ELG1 Luc conf = inhibits ELG1-dependent DNA repair in HEK293T cells, confirmed. shares compounds with ELG1 repair inh. HEK293T ELG1-luciferase levels, luminescence; cells co-treated with 5-fluorouridine. Potency, µM (doses to about 46.1 µM), hits mostly inhibitors. actives 68% (n = 670). AID 624248; also: nearly all actives have a fitted effect of over 55% in size
ELG1 MMS Luc = inhibits ELG1-dependent repair under MMS stimulation in HEK293T cells; shares compounds with ELG1 repair inh; HEK293T luciferase-tagged ELG1 level, MMS stimulated; Potency, µM (series often up to 46.1 µM), actives largely listed as inhibitors; actives 53% (n = 670); also: nearly all actives have a fitted effect of over 60% in size
ELG1 5-FU = confirmation of ELG1 repair inhibitors: viability with 5FU | shares compounds with ELG1 repair inh | cell viability with 5-FU, ELG1-dependent repair | Potency, µM (series often up to 46.1 µM), actives largely listed as cytotoxic | 670 tested, under 10 active;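 also: ELG1-luc HEK293T cells cotreated with 5-fluorouridine at 10 µM final; viability measured 16 h after compound addition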
ELG1 MMS viab = confirmation of ELG1 repair inhibitors: viability with MMS | shares compounds with ELG1 repair inh | Cell viability with MMS, ELG1-dependent DNA repair | Potency, µM (titrated, usually from 46.1 µM), hits mostly cytotoxic | actives 33% (n = 670);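 also: ELG1-luc HEK293T cells co-treated with 10 µM MMS; viability read 16 h after compound addition; nearly all actives have a fitted effect of over 60% in size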
ELG1 unstim viab = unstimulated viability counter-screen for ELG1 repair hits; shares compounds with ELG1 repair inh; Potency, µM (series often up to 45.9 µM), actives largely listed as cytotoxic; cell viability counter-screen, unstimulated, luminescence; actives 8% (n = 900);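 also: compound exposure lasted 16 hours before reading; nearly all actives have a fitted effect of over 55% in size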
FLuc biochem = inhibits purified firefly luciferase, counter-screen for ELG1 hits; purified firefly luciferase, luminescence counter-screen; actives 10% (n = 350); Potency, µM (doses to about 57.5 µM), usual class: inhibitors; shares compounds with ELG1 repair inh
A number is an active result. Unless noted, calls follow the shape of the dose curve; as a rule, active = well fitted curve in the direction sought with a large enough effect; inconclusive = small, poorly fitted or top-dose-only effect, or another doubt; inactive = no such curve, though single readings can be large; an effect the other way counts as inactive or inconclusive.

Cc1c(C(=O)Nc2ccc(F)cc2)oc2ccc(S(=O)(=O)N3CCC4(CC3)OCCO4)cc12 was read as RORgamma inh inactive, IL1B secr inh inactive, DT40 TDP1 no CPT 22.4µM, DT40 TDP1 CPT 15.8µM, ELG1 repair inh 11.6µM, VP16 counter inactive, ELG1 FLuc counter inconclusive, ELG1 Luc conf 7.06µM, ELG1 MMS Luc 22.3µM, ELG1 5-FU inconclusive, ELG1 MMS viab 25µM, ELG1 unstim viab inconclusive and FLuc biochem inactive.
Screening O=C(N/N=C/c1cc(Br)ccc1OC(=O)c1ccc(Br)cc1)c1ccncc1 returned RORgamma inh 2.8µM, IL1B secr inh inactive, DT40 TDP1 no CPT 6.5µM, DT40 TDP1 CPT 4.6µM, ELG1 repair inh 4.1µM, VP16 counter 5µM, ELG1 Luc conf inconclusive, ELG1 MMS Luc 16µM, ELG1 5-FU inactive, ELG1 MMS viab inconclusive and ELG1 unstim viab inactive.
CCn1cnc2c1c(=O)n(CC(=O)NCC(C)C)c(=O)n2Cc1ccccc1 was read as RORgamma inh inactive, IL1B secr inh inactive, DT40 TDP1 no CPT inactive, DT40 TDP1 CPT inactive, ELG1 repair inh inactive and VP16 counter inactive.
`Cc1ccc(S(=O)(=O)N2CCCCC2)cc1NC(=O)CNc1ccc(C(F)(F)F)cc1` gave IL1B secr inh inconclusive, DT40 TDP1 no CPT inconclusive, DT40 TDP1 CPT inconclusive, ELG1 repair inh 3.66µM, ELG1 Luc conf inconclusive, ELG1 MMS Luc 31.5µM, ELG1 5-FU inactive, ELG1 MMS viab 28.1µM and ELG1 unstim viab inconclusive.
CCC[N+]1(CC#CCC(c2ccccc2)c2ccccc2)CCCCC1 was read as RORgamma inh inactive, IL1B secr inh -85, DT40 TDP1 no CPT 1.3µM, DT40 TDP1 CPT 1.5µM, ELG1 repair inh 2.3µM, VP16 counter inactive, ELG1 Luc conf inconclusive, ELG1 MMS Luc 2.2µM, ELG1 5-FU inactive, ELG1 MMS viab 2.8µM and ELG1 unstim viab inconclusive.
For COc1ccc(S(=O)(=O)N2CCCCC2)cc1NC(=O)c1[nH]c(C)c(C(C)=O)c1C the results were IL1B secr inh inactive, DT40 TDP1 no CPT inconclusive, DT40 TDP1 CPT inconclusive, ELG1 repair inh inconclusive and ELG1 unstim viab inactive.
`Cc1[nH]n(-c2nc(-c3ccc(Cl)cc3)cs2)c(=O)c1N=Nc1ccc(O)cc1` gave RORgamma inh inactive, IL1B secr inh -51, DT40 TDP1 no CPT 5.8µM, DT40 TDP1 CPT 2.6µM, ELG1 repair inh 4.1µM, VP16 counter inactive, ELG1 Luc conf 16µM, ELG1 MMS Luc 16µM, ELG1 5-FU inconclusive, ELG1 MMS viab 28µM and ELG1 unstim viab inconclusive.
CC(C)(C)OC(=O)N1CCC(C(=O)Nc2cccc(C(=O)N3CCCCC3)c2)CC1 was read as IL1B secr inh inactive, DT40 TDP1 no CPT inactive and DT40 TDP1 CPT inactive.
`COc1ccc(CC(=O)Nc2cc(S(=O)(=O)N3CCCCC3)ccc2C)cc1OC` gave RORgamma inh inconclusive, IL1B secr inh inactive, DT40 TDP1 no CPT 18.4µM, DT40 TDP1 CPT inconclusive, ELG1 repair inh 2.06µM, VP16 counter inconclusive, ELG1 Luc conf inconclusive, ELG1 MMS Luc 1.41µM, ELG1 5-FU inactive, ELG1 MMS viab 2.5µM and ELG1 unstim viab inconclusive.
O=C(c1ccc(Cl)cc1)N1CCC(=O)N(C(CO)Cc2ccccc2)CC1 (configuration not stated) was read as IL1B secr inh inactive, DT40 TDP1 no CPT inactive and DT40 TDP1 CPT inactive.
For COc1ccc(-c2[nH]ncc2C(=O)NCc2cccc(F)c2)cc1 the results were DT40 TDP1 no CPT inactive and DT40 TDP1 CPT inactive.
COc1ccccc1N1CCN(c2nc3c(S(=O)(=O)c4ccccc4)nnn3c3ccc(Cl)cc23)CC1 was read as DT40 TDP1 no CPT inactive and DT40 TDP1 CPT inactive.
Screening Cc1ccc(S(=O)(=O)N2C[C@H]3C(=O)C[C@@H](c4ccc(Cl)cc4)N(S(=O)(=O)c4ccc(C)cc4)[C@H]3C[C@H]2c2ccc(Cl)cc2)cc1 returned IL1B secr inh inactive, DT40 TDP1 no CPT inactive and DT40 TDP1 CPT inactive.
CCCS(=O)(=O)NC(=O)C1(C)CCN(C(=O)c2ccc(C(=O)OC)cc2)C1 (configuration not stated) was read as IL1B secr inh inactive, DT40 TDP1 no CPT inactive and DT40 TDP1 CPT inactive.

Screening results (PubChem)
